# Compound: C#CCNC(=O)CCSSCCC(=O)NCCc1ccc(C=O)c(C=O)c1
# Experiment: lysine labeling ratio R10:1 (500 µM / 50 µM probe), SILAC-ABPP in living cells; higher = lower intrinsic lysine reactivity toward the probe, active = 2 or less
# Settings: HeLa; probe concentrations 500 vs 50 µM
# Outline: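 In PBS at room temperature, living HeLa cells grown with SILAC light or heavy labels were treated with 50 µM or 500 µM of an alkyne-tagged, disulfide-linked lysine probe, with label swaps in both directions. Analysis was by LC-MS/MS on a TIMS-TOF Pro after click to biotin-azide, neutravidin capture and DTT release. For each lysine, R is the median across forward and reverse replicates of the filtered median high-probe/low-probe MS1 peptide ratio, capped at 20.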
# Chain of UniProt P05787 (P05787 whole entry): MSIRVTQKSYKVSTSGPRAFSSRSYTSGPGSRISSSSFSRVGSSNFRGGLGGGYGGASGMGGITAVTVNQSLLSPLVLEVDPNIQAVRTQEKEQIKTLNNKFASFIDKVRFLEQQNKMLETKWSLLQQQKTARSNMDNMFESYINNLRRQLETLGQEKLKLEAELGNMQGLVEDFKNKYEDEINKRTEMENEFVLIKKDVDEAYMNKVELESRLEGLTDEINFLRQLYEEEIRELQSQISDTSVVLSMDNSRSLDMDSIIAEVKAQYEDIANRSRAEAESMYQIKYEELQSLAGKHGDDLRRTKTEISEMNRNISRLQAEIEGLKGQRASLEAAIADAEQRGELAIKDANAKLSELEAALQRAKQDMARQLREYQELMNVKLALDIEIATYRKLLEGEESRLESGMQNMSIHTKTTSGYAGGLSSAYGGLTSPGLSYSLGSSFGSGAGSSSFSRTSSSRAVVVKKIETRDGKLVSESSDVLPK
# Chain of UniProt Q9HCU4 (Q9HCU4 whole entry): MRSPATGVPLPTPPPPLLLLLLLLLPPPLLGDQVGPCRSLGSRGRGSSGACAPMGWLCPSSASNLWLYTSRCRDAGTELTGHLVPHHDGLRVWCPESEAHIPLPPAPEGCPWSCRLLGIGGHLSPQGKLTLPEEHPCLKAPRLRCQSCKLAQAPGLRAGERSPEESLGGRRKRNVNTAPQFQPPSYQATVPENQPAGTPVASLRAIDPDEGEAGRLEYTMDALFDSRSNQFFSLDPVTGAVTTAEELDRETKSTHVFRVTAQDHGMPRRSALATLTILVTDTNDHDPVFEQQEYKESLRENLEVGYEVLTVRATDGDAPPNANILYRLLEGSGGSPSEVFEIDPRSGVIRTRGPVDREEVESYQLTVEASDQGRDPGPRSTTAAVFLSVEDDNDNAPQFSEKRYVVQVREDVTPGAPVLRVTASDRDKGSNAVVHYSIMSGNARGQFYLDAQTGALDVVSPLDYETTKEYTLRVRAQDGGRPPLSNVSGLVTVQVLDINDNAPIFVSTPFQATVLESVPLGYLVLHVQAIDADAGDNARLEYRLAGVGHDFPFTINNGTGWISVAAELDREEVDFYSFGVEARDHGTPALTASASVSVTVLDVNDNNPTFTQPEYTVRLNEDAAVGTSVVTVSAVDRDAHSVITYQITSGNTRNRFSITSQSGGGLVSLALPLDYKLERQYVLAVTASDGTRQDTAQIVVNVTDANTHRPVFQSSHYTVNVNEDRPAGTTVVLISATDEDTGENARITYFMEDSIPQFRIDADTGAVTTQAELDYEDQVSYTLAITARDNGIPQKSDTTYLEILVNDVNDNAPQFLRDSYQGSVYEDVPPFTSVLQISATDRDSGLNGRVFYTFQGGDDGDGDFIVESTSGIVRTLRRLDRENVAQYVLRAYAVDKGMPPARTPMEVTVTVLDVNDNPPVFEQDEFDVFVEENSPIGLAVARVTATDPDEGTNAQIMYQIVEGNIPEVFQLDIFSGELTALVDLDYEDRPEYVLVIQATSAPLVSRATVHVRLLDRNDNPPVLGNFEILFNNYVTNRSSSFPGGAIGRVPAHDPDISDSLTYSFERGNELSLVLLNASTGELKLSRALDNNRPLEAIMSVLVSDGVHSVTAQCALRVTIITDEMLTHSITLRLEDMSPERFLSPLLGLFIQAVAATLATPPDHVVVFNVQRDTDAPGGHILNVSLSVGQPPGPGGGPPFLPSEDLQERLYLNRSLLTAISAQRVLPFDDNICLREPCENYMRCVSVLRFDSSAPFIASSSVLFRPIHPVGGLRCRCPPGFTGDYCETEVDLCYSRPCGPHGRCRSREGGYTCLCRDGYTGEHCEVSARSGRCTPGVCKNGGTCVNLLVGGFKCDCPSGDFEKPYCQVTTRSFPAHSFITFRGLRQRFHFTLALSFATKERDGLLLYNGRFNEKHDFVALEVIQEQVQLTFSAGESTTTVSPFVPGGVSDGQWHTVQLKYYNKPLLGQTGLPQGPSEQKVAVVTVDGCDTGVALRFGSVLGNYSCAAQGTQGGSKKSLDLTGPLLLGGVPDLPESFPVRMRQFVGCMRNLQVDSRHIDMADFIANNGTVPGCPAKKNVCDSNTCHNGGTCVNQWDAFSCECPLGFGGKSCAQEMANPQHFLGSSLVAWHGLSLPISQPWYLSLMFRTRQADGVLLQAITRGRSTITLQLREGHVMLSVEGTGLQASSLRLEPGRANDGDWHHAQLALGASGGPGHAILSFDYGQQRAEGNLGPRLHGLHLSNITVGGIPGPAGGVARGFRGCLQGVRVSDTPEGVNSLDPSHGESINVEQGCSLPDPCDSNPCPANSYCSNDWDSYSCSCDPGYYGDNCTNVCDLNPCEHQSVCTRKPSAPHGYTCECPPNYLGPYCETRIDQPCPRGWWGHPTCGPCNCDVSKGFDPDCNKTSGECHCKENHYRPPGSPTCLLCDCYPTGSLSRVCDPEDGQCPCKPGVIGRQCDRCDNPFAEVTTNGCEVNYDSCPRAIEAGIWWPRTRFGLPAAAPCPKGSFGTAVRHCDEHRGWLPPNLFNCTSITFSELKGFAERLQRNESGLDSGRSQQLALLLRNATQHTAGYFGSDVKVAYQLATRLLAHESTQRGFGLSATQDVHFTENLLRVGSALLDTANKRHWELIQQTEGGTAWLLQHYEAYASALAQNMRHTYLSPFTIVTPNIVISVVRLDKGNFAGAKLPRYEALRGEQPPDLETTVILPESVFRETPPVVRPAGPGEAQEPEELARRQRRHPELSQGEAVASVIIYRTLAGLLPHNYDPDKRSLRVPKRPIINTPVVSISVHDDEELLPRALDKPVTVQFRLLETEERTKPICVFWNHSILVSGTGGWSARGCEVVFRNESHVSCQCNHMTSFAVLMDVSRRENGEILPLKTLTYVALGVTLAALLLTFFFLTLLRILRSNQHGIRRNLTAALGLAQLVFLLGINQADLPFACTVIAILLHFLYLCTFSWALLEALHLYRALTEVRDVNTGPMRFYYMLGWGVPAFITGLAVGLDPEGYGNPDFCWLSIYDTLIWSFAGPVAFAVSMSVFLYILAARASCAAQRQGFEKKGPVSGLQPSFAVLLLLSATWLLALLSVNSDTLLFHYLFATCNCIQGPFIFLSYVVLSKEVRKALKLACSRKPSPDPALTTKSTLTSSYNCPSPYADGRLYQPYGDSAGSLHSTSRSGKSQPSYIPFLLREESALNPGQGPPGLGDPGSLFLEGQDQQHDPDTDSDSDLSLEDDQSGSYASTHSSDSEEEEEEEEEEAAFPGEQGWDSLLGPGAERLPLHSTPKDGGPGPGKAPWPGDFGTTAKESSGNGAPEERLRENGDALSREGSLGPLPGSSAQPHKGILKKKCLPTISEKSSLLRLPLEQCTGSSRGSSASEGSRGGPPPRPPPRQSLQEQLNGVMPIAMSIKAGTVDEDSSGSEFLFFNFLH
# Chain of UniProt Q14118 (Q14118 whole entry): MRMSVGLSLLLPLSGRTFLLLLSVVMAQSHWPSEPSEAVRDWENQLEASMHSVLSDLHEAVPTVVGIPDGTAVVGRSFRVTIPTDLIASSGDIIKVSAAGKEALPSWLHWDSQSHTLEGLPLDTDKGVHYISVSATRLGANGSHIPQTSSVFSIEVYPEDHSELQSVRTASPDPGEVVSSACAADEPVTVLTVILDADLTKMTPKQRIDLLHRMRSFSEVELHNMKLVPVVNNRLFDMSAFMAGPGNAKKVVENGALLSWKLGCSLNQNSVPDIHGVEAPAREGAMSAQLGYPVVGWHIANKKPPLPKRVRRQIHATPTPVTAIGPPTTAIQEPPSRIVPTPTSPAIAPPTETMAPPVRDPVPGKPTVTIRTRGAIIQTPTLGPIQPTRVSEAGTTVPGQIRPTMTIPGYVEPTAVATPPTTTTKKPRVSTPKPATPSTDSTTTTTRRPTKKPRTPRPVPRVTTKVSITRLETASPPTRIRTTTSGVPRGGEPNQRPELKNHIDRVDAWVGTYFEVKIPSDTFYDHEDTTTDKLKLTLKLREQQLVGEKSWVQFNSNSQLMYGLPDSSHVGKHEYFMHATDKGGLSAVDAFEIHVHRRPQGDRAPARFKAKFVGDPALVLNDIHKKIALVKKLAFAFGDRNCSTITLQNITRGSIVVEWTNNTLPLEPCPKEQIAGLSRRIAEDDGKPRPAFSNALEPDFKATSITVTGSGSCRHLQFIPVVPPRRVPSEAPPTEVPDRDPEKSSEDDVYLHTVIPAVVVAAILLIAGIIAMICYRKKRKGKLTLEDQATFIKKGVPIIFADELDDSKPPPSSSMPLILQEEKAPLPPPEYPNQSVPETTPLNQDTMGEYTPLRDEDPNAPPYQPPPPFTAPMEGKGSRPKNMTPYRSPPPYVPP
# Chain of UniProt Q9BS26 (Q9BS26 whole entry): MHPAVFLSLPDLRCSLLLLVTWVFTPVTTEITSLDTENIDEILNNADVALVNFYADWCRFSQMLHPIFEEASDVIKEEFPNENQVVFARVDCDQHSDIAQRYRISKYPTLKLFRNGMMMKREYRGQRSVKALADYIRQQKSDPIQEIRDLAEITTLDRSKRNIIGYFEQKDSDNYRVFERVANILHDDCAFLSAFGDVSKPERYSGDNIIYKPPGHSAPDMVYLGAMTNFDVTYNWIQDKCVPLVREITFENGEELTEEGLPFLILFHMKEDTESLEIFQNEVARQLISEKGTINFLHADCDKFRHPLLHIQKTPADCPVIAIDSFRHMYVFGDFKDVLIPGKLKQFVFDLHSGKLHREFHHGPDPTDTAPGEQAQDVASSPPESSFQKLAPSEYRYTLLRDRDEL
# Chain of UniProt O00264 (O00264 whole entry): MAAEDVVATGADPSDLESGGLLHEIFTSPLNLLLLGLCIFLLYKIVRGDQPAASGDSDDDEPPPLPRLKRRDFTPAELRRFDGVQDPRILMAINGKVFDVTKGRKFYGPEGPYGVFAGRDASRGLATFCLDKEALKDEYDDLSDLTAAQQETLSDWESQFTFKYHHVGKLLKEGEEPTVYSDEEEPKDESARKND
# Chain of UniProt P60903 (P60903 whole entry): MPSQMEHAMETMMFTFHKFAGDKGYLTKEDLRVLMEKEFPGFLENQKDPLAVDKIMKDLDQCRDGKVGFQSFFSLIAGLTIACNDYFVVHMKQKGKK
row,Target,lysine labeling ratio R10:1
1,UniProt Q9BS26 (lysine site: K130),2.57 (inactive)
2,UniProt Q9BSJ8 (lysine site: K197),5.31 (inactive)
3,PSMB4 (lysine site: K201) (UniProt P28070),3.87 (inactive)
4,ITGB1 (lysine site: K87) (UniProt P05556),2.04 (inactive)
5,UniProt P05787 (lysine site: K130),9.55 (inactive)
6,UniProt P05787 (lysine site: K352),9.16 (inactive)
7,UniProt P61088 (lysine site: K82),1.19 (active)
8,UniProt Q15149 (lysine site: K1815),3.79 (inactive)
9,LTF (lysine site: K476) (UniProt P02788),0.862 (active)
10,DAG1 (lysine site: K500) (UniProt Q14118),4.65 (inactive)
11,PTGFRN (lysine site: K763) (UniProt Q9P2B2),4.93 (inactive)
12,P4HB (lysine site: K309) (UniProt P07237),1.42 (active)
13,GSN (lysine site: K193) (UniProt P06396),2.07 (inactive)
14,S100A10 (lysine site: K57) (UniProt P60903),2.66 (inactive)
15,ARPC3 (lysine site: K29) (UniProt O15145),1.49 (active)
16,CDCP1 (lysine site: K396) (UniProt Q9H5V8),0.987 (active)
17,CD109 (lysine site: K573) (UniProt Q6YHK3),2.8 (inactive)
18,PGRMC1 (lysine site: K102) (UniProt O00264),5.04 (inactive)
19,RPL3 (lysine site: K155) (UniProt P39023),0.69 (active)
20,CELSR2 (lysine site: K2001) (UniProt Q9HCU4),1.5 (active)
21,SMOC1 (lysine site: K299) (UniProt Q9H4F8),4.95 (inactive)
22,SPTBN1 (lysine site: K1913) (UniProt Q01082),4.33 (inactive)
23,TGFBI (lysine site: K676) (UniProt Q15582),3.4 (inactive)
